35 molecules from PubChem BioAssay AID2013 (Sanford-Burnham Center for Chemical Genomics, 2009) can be followed below.

As usually defined, the inhibition is the change of the read-out against control, counted positive when it falls.

The whole screen tested about 290,000 compounds, of which about 370 (0.13%) were called active. Shown is part of a subset that was picked to be rich in actives. Results with a measured potency or affinity are listed apart. Values without a mark were called inactive.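 How the source made its calls: active means spots per cell inhibited over 60%, with over 100 cells counted and total cytoplasm intensity under 500,000; inconclusive means wells with under 100 cells, flagged as likely toxic; inactive means the rest.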

Sequence of G-protein coupled receptor 55 (Homo sapiens) (Q9Y2T6 whole entry, looked up): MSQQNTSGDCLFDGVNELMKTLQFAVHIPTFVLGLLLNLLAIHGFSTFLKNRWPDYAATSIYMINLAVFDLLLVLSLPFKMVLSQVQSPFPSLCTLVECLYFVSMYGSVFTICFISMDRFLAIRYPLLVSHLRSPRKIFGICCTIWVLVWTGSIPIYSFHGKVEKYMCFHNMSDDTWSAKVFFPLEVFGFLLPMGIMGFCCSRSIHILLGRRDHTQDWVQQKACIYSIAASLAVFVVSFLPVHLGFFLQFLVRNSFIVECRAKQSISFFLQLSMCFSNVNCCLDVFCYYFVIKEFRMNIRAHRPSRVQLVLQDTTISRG

This assay has as its target G-protein coupled receptor 55 (Homo sapiens) (UniProt Q9Y2T6). Kind of assay: GPR55 antagonists blocking LPI-driven arrestin recruitment, primary screen, imaging, U2OS, beta-arrestin-GFP, LPI agonist (AID 2013).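 Further: U2OS cells stably carrying GPR55 and arrestin-GFP stimulated by 5 µM LPI near EC80; imaged beta-arrestin-GFP aggregate spots per cell after agonist stimulation; plate controls were LPI-stimulated DMSO wells for no effect and DMSO wells without LPI for full effect.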 As to conditions: U2OS GPR55 beta-arrestin-GFP translocation imaging, LPI antagonism; at 10 µM; hits give high values. In general terms: Arrestin recruitment assays detect the binding of arrestin to an activated receptor.
For `Cc1ccccc1-n1c(O)c(/C=C2/C(c3ccccc3)=Nc3ccccc32)c(=O)[nH]c1=O`, the inhibition is 83% (active). With `O=c1[nH]c(=O)n(-c2cccc(F)c2)c(O)c1/C=C1\C=Nc2ccccc21`, the inhibition was 8.8%. The same measure for `Cc1cc(C)nc(-n2c(C)nc3cc(Cl)ccc3c2=O)c1`: 14.5%.

In the case of `O=c1[nH]c(=O)n(-c2ccccc2F)c(O)c1/C=C1\C=Nc2ccccc21`, the inhibition was 21.1%. Turning to `Cc1nc2c(=O)n(C)c(=O)nc-2n(C)n1`, the inhibition is 23.5%. The same measure for `O=c1[nH]c(=O)n(-c2ccccc2)c(O)c1/C=C1/C(c2ccccc2)=Nc2ccccc21`: 68.8% (active); for `CC1=Nc2ccccc2/C1=C/c1c(O)n(C)c(=O)[nH]c1=O`: 1.1%. For `CC12CCC3C(CC=C4CC(O)CCC43C)C1C/C(=C\c1ccccc1F)C2=O` (stereo not given) the value was 1.4%; for `C=CCOc1ccc(CC2C(=O)N(C)C(=O)N(C)C2=O)cc1`, 11.7%; for `O=S(=O)(c1ccc(O)cc1)c1ccc(O)cc1`, 11%. The same measure for `Cn1ncnc2c(=O)n(C)c(=O)nc1-2`: 79.3% (active); for `CCn1nc(-c2ccccc2)nc2c(=O)n(C)c(=O)nc1-2`: 18.7%. Turning to `NNP(=O)(CC(=O)c1ccccc1)c1ccccc1` (stereo not given), the inhibition is -7%. Regarding `COC(=O)C1=Nc2ccccc2/C1=C\c1c(O)n(-c2ccc(Br)cc2)c(=O)[nH]c1=O`, the inhibition was 0.3%.

Regarding `Cc1ccc2c(c1Cl)NC(C(=O)O)C1CC(Sc3ccccc3[N+](=O)[O-])C(Cl)C21` (stereo not given), the inhibition is 70.4% (active). For `COC(=O)C1=Nc2ccccc2/C1=C\c1c(O)n(-c2ccc(OC)cc2)c(=O)[nH]c1=O` the value was -7.2%; for `CCOC(=O)C(O)(c1ccc(N(CC)C(=O)COc2ccccc2)cc1)C(F)(F)F` (stereo not given), 7.2%. The same measure for `O=S(=O)(NC1CCCC1)OCC(Cl)(Cl)Cl`: 0.6%. Consider `O=C(O)c1cccc2c1NC(C(=O)O)C1CC(Sc3ccccc3[N+](=O)[O-])C(Cl)C21` (stereo not given), for which the inhibition was 17.5%. For `Cc1cccc(-n2c(O)c(/C=C3/C(c4ccccc4)=Nc4ccccc43)c(=O)[nH]c2=O)c1` the value was 74.4% (active); for `CN1CCN(c2nc(N(C)C)oc(=O)c2C#N)CC1`, 2.9%; for `COc1ccccc1-n1c(-c2ccccc2)nc2ccccc2c1=O`, -1.7%. The same measure for `CC(=O)c1ccc2c(c1)C1C(Cl)C(Sc3ccccc3[N+](=O)[O-])CC1C(C(=O)O)N2` (stereo not given): 21.4%; for `C#C[C@@]1(O)CCC2C3CCC4=C/C(=N/OCC(=O)NC(C(=O)NC(CC(C)C)C(=O)O)C(C)C)CC[C@]4(C)C3CC[C@@]21C` (stereo not given in full): 13.1%; for `CCOC(=O)c1cc(C(O)(C(=O)OC)C(F)(F)F)c(/N=C/N(C)C)o1` (stereo not given): 14.3%. For `O=C1NC(=O)N(Cc2ccccc2)C(=O)/C1=C\c1ccco1` the value was 22.2%. Consider `O=C1NC(=O)N(CCc2ccc(F)cc2)C(=O)/C1=C/c1cccs1`, for which the inhibition is 84.1%.

In the case of `O=C1NC(=O)N(CCc2ccc(F)cc2)C(=O)/C1=C/c1ccco1`, the inhibition is 95.4% (active). For `Cc1cccc(-n2c(O)c(/C=C/C=Nc3ccccc3)c(=O)[nH]c2=O)c1` the value was 0.7%. For the molecule `Oc1ccc(C(=C(Cl)Cl)c2ccc(O)cc2)cc1`, the inhibition is 94.8% (active). For `CN(Cc1ccccc1)C(=O)CN1CCCC1=O` the value was -7.6%; for `C/C(=N\Nc1ccccc1)c1c(O)[nH]c(=O)[nH]c1=O`, -0.7%. For `CCc1cc(=O)oc2cc(OCC(=O)N3C[C@H]4C[C@@H](C3)c3cccc(=O)n3C4)c(Cl)cc12` the value was -10.3%; for `CCCc1nc2ccccc2c(=O)n1-c1ccc(OC)cc1`, 12.2%; for `Cc1cc(OCC(=O)N[C@@H](Cc2ccccc2)C(=O)O)c2c3c(c(=O)oc2c1)CCC3`, 1.6%.
